Hits are enriched below; roughly 1.6% of the tested compounds scored in any of these assays.
PERK inhibitor: blocks human PERK kinase | hit rate 0.17% among 220,000 | inhibition, % at 5.6 µM | CHO PERK-DD fusion, SEAP luminescence translation reporter | Q9NZJ5 | AID 1416;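 active = inhibition above the mean inhibition of all tested compounds plus 3 SD, set separately per screening campaign, cut at about 2.9% in these data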;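 note: PERK kinase domain activated by AP20187 dimerizer at 100 nM; 0% = DMSO with dimerizer and 100% = rapamycin at 8.4 µM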
eIF4E-4G inh: blocks eIF4E binding to eIF4G; P63073+Q04637; TR-FRET eIF4E-eIF4GI(517-606) binding, 2 h; inhibition, % at 21.7 µM; hit rate 0.37% among 220,000; AID 782;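 active = inhibition above about 30%, limit read from the data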;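 note: 0% = full FRET control wells and 100% = background wells lacking eIF4GI fragment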
Target sequence (P63073 whole entry, looked up, the tested form may be a part): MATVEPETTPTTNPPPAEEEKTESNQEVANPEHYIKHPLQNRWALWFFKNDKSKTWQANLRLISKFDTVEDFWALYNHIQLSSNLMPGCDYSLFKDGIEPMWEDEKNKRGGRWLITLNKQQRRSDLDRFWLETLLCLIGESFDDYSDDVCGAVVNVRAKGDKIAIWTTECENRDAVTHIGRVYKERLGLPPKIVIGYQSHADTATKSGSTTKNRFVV
Target sequence (Q04637 whole entry, looked up, the tested form may be a part): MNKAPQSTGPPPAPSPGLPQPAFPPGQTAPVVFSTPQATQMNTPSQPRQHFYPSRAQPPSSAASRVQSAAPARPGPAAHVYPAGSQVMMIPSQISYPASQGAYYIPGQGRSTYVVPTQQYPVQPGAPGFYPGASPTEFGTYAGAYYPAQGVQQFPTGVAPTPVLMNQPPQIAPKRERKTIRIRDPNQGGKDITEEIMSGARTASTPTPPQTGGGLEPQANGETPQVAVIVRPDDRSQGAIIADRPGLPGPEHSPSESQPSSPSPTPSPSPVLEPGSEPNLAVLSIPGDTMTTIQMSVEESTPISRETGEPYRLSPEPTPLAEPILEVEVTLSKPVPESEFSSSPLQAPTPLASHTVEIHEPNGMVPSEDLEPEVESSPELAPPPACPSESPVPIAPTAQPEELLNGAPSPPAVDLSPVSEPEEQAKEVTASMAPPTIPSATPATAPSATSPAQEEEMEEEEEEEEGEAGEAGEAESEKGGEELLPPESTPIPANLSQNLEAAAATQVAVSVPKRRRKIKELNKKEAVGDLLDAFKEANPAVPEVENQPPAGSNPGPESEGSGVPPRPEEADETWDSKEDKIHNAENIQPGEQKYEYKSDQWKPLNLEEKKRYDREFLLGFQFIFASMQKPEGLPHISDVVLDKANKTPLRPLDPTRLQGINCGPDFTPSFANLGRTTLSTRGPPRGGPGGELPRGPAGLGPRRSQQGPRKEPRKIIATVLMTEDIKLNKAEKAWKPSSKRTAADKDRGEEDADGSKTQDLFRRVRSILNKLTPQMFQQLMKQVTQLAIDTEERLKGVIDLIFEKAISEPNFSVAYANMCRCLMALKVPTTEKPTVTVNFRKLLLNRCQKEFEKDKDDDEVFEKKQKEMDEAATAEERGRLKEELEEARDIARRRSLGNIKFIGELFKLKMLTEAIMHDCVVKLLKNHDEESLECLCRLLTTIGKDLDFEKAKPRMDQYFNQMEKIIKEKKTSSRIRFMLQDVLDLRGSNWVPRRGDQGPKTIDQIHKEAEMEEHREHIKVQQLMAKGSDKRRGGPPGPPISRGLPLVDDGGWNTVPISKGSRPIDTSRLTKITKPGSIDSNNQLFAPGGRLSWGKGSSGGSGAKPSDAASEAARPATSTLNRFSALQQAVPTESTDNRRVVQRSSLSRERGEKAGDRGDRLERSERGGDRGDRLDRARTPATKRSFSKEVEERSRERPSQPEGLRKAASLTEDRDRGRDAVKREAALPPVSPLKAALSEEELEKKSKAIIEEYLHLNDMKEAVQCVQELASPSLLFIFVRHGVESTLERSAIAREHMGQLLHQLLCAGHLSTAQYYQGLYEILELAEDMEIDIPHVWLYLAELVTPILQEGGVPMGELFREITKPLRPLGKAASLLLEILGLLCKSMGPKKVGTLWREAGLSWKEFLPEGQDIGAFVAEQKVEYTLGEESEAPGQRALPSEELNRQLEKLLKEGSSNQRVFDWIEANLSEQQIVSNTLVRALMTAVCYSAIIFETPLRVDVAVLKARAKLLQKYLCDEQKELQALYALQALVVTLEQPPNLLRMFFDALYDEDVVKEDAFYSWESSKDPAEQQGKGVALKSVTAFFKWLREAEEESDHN
MLLE-PAM2 inh: blocks PAM2 peptide binding to the PABP1 MLLE domain; GST-MLLE / FITC-PAM2 fluorescence polarization; hit rate 0.36% among 360,000; AID 588489; inhibition, % at 20 µM; in the data active = inhibition above about 35%, passing the limit was not always enough;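 note: plate controls were DMSO wells with GST-MLLE for no effect and wells lacking GST-MLLE protein for full effect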
PABP FP inh: PABP-poly(A) binding inhibition; P11940; PABP-poly(A) RNA binding, fluorescence polarization; inhibition, % at 35 µM; hit rate 1% among 290,000; AID 2014;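 note: calls also rest on retests at 20 µM and on dose response follow-up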
eIF4H FP inh: inhibitors of RNA binding by human eIF4H. Q15056. eIF4H fluorescence polarization binding assay. inhibition, % at 35 µM. hit rate 0.94% among 290,000;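 note: calls also rest on retests at 20 µM and on dose response follow-up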
* hit, by the source's call; ? = inconclusive; · = no result shown; + = active, no number; [ ] = remark or other dose. Unless noted, the rule behind the calls is not given here.

SMILES	PERK inhibitor	eIF4E-4G inh	MLLE-PAM2 inh	PABP FP inh	eIF4H FP inh
CN(C)c1ccc(N=Cc2ccco2)cc1	-0.1	5.4	13.6	24.8	38.0
CCN(CC(=O)NCc1ccc(Cl)cc1)C(=O)CNS(=O)(=O)c1ccc(NC(C)=O)cc1	·	·	40.9*	4.8	4.3
O=C(CSc1nc2ncccc2[nH]1)Nc1ccccc1-c1ccccc1	·	·	-15.6	-8.0	-1.6
CSCCOC(=O)c1[nH]c2c(c1C)C(=O)CC(c1ccco1)C2 (stereo not drawn)	0.6	5.7	-7.7	-1.9	90.2
C/C(=N/N=C1\SCC(=O)N1c1ccccc1)c1ccc(C)cc1	3.7*	1.8	-10.6	3.1	11.5
COc1ccc(NC(=S)NCCSc2ccc(Cl)cc2)c(OC)c1	1.2	-4.3	-7.0	8.5	2.4
O=C(NC(=S)Nc1ccccc1Cl)C1CC1	·	·	40.9*	7.2	2.3
Cc1ccc(C)c(NC(=O)CCc2nnc3ccc(NCc4ccco4)nn23)c1	·	·	8.3	0.6	32.3
CCOc1ccc(N2CC(C(=O)Nc3ccccc3N3CCCC3)CC2=O)cc1 (stereo not drawn)	·	·	-10.8	5.3	-0.5
Cc1ccccc1N=Nc1c(C)[nH]n(-c2ccccc2)c1=O	1.4	59.3*	·	-6.2	-2.6
Cc1cc(C)c(NC2=NS(=O)(=O)c3ccccc32)c(C)c1	3.6*	-1.7	-5.9	8.6	-2.5
CCCC(=Nc1ccc(N)cc1)C1=C(O)C(C(=O)OC)C(C)(C)CC1=O (stereo not drawn)	-0.1	-0.6	9.5	64.3*	57.2*
Cc1nc([N+](=O)[O-])cn1CCC#N	3.6*	4.6	-4.8	5.1	-3.1
CC(Oc1ccc2ccc(=O)oc2c1)C(=O)NC(Cc1c[nH]c2ccc(O)cc12)C(=O)O (stereo not drawn)	·	·	-13.8	45.4	86.8*
COc1ccc(OC)c(-c2oc3ccccc3c(=O)c2O)c1	0.2	-2.0	20.2	-8.0	-6.7
O=C1CC(c2ccc(O)c(O)c2)Oc2c1ccc(O)c2O (stereo not drawn)	·	6.5	-10.2	53.4*	94.3*
Cc1ccc(O)c(NC(=O)c2ccc3c(c2)C(=O)N(Cc2ccco2)C3=O)c1	·	·	-15.5	12.6	8.2
COc1ccc(NC(=O)CSc2ccccc2)cn1	1.6	0.8	41.8*	13.8	37.5
O=C(CN1CCCCCC1)N1c2ccccc2Sc2ccccc21	-0.4	-0.9	-10.6	-5.8	-6.2
CCN(CC(=O)NCc1ccc(Cl)cc1)C(=O)NCc1ccc(Cl)cc1	·	·	-1.6	-3.3	-14.1
O=C(O)CNC(=O)C1(NC(=O)OCc2ccccc2)CCCC1	·	·	10.1	·	·
COCCCNc1nc2ccccc2nc1NS(=O)(=O)c1cccc(Cl)c1	·	·	43.2*	21.7	43.1
Cc1cc(-n2c(C)cc(C(=O)COc3ccc(F)c(F)c3)c2C)no1	·	·	-23.5	·	·
CSc1ccc(/C=N/Nc2cccc(C(=O)O)c2)cc1	-0.2	34.5*	9.0	9.9	104.2
Cc1ccc(C(=O)Nc2ccc(S(=O)(=O)Nc3cnc4ccccc4n3)cc2)cc1	·	·	-0.5	19.1	4.1
SMILES	PERK inhibitor	eIF4E-4G inh	MLLE-PAM2 inh	PABP FP inh	eIF4H FP inh
CCCC1OC23CCCCC2C(C#N)(C(=N)O3)C1(C#N)C#N (stereo not drawn)	1.2	-0.5	57.9*	?	?
N#CC1(C#N)COC23CCCCC2C1(C#N)C(=N)O3 (stereo not drawn)	0.2	5.1	39.4	32.1*	50.8
O=C(O)CNC(=O)/C(=C/c1ccco1)NC(=O)/C=C/c1ccccc1	0.3	4.5	-4.9	+	53.2*
O=C1/C(=C/c2ccc(O)cc2)SC(=S)N1CC1CCCO1 (stereo not drawn)	0.6	8.7	-128.0	55.2*	96.5
CCOc1ccc(N2CC(C(=O)Nc3ccc(OC)c(S(=O)(=O)N4CCCCC4)c3)CC2=O)cc1 (stereo not drawn)	0.0	5.0	-22.2	64.3*	3.0
CCOc1ccc(N2CC(C(=O)Nc3cccc(S(=O)(=O)NC4=NCCC4)c3)CC2=O)cc1 (stereo not drawn)	0.7	97.2*	-13.2	2.8	-4.8
O=C1CSC(=S)N1c1ccccc1	·	·	5.0	·	·
CCOC(=O)CC(=O)CSc1nc(N)c(C#N)c(-c2ccc(Cl)cc2)c1C#N	-0.3	-27.8	-5.0	111.0*	114.3*
COc1ccc(-n2sc3ccccc3c2=O)cc1	·	·	35.9	·	·
Cc1ccc(C)c(NC(=O)c2ccc3ccccc3n2)c1	0.8	-0.2	7.8	7.5	-0.8
Cc1ccc(C)n1-c1cc(S(=O)(=O)N2CCOCC2)ccc1N1CCCC1	-0.6	-17.7	1.2	105.9*	92.5*
N#C/C(=N\Nc1cccc2ccccc12)c1nnc2n1CCCCC2	-0.2	-0.1	0.5	+	85.5*
CCOC(=O)CCC(=O)NCc1ccc2c(c1)cc(C)n2C	0.3	11.9	21.4	104.2*	102.6
Cc1onc(-c2c(F)cccc2Cl)c1C(=O)NC1CC1	·	·	-7.5	-0.7	6.7
CCN(CC)c1ccc(/C=C(\C#N)c2ccccn2)cc1	-0.1	-2.4	-139.9	-0.5	54.3
Fc1ccc(NCc2cccnc2)cc1F	-0.6	-5.4	48.0*	?	?
CN(C)CCN(C)C1CN(Cc2ccc(F)cc2)S(=O)(=O)C1 (stereo not drawn)	·	·	9.1	·	·
CCC(SC1=NCCS1)C(=O)Nc1ccc(S(N)(=O)=O)cc1 (stereo not drawn)	0.9	14.4	40.8*	-0.8	7.4
O=C1Nc2ccccc2/C1=C/c1ccc([N+](=O)[O-])cc1	·	·	13.7	0.1	1.9
Cc1ccc(C(=O)N(CC(C)C)c2c(N)n(Cc3ccccc3)c(=O)[nH]c2=O)o1	·	·	-5.8	·	·
CS(=O)(=O)c1ccc(Cl)c(NC(=O)COC(=O)CCN2C(=O)C3CC=CCC3C2=O)c1 (stereo not drawn)	·	·	1.9	·	·
C[C@@H]1CCC2[C@](C)(CO)[C@@H](O)CC[C@]2(C)[C@@]12CCC(CO)(CCO)O2 (stereo partly drawn)	·	·	-6.2	2.2	-8.9
Cc1ccc(-c2ccc(/C=N/N=C3/NC(=O)C(CC(=O)O)S3)o2)c([N+](=O)[O-])c1 (stereo not drawn)	0.1	9.9	-83.4	6.5	36.6
Nc1ccc2c(c1)C/C(=C/c1ccco1)C2=O	0.8	21.7	-30.9	+	93.3*
Cc1ccc2cc(C#N)c(N3CCCC3)nc2c1C	0.8	·	-11.6	0.7	5.5
CNc1ccc(Br)cc(C(=O)/C=C/c2cccc(OC)c2)c1=O	1.0	-2.2	-63.3	+	80.5*
Cc1ccc(S(=O)(=O)N2CCOCC2)cc1C(=O)NC1=NCCS1	·	·	-3.9	·	·
C=C(CN(C)C)C(=O)c1cc(C)ccc1C	·	·	25.2	·	·

Compound activity as filed in PubChem BioAssay.
